Laboratory results reported in PubChem BioAssay (EPA / NIEHS).
Inconclusive results are not listed. Active and inactive are the calls of the source. Rule for the calls: active = hit-call score of the fitted dose curve at least 0.9, where 1 is the maximum; inconclusive = response in the unintended direction; inactive = score below 0.9.

What follows are compounds tested on ABC Transporter (ABCB11), ABCB11 (gene 8647) (assay: CLD_ABCB11_6hr: CellzDirect (CLD) Gene Expression Assay for ABC Transporter (ABCB11) at 6 hours (AID 2283675);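 note: hits raise ABCB11 mRNA level so AC50 marks induction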).
Procedure: CLD_6hr is a cell-based, multiplexed-readout assay that uses hepatocyte, a human liver primary cell, with measurements taken at 6 hours after chemical dosing in a 96-well plate.CLD_ABCB11_6hr is one of 16 assay component(s) measured or calculated from the CLD_6hr assay. It is designed to make measurements of mRNA induction, a form of inducible reporter, as detected with chemiluminescence signals by Quantitative Nuclease Protection Assay (qNPA) technology.Data from the assay component CLD_ABCB11_6hr was analyzed at the endpoint, CLD_ABCB11_6hr, in the positive analysis fitting direction relative to DMSO as the negative control and baseline of activity. Using a type of inducible reporter, gain-of-signal activity can be used to understand changes in the reporter gene as they relate to the gene ABCB11. Furthermore, this assay endpoint can be referred to as a primary readout. To generalize the intended target to other relatable targets, this assay endpoint is annotated to the transporter intended target family, where subfamily is ABC transporter.
Human hepatocyte cultures were treated daily for two consecutive days with fresh dosing solutions containing appropriate concentrations of the 320 ToxCast chemicals (chemical identities were blinded to CellzDirect and other ToxCast collaborators), vehicle control (0.2% DMSO), and positive control inducers as summarized in Table 1. Due to the large number of treatment groups and chemicals examined, the ToxCast chemicals were divided into two groups (spanning two independent cultures of hepatocytes from separate donor preparations (Hu778: ToxCast plates 1 and 2; Hu776: ToxCast plates 3 and 4). Each preparation of human hepatocyte cultures was treated with respective vehicle control, medium only control, set of six positive controls/reference chemicals for the five hepatic receptor pathways, and a subset of eight of the ToxCast chemicals (indoxacarb, pyrithiobac-sodium, norflurazon, cyhalofop-butyl, methomyl, thiram, acetochlor, and propiconazole). These replicate data, coupled with internal replicates designed within the blinded ToxCast chemical library, provided additional data to evaluate interindividual differences between hepatocyte preparations and their potential impact on chemical profiles.Cell morphology and integrity were evaluated using phase-contrast microscopy as an indicator of hepatocyte cell health (Tyson & Green, 1987). Cultures for each treatment group (i.e., media, vehicle [0.2% DMSO], positive control inducers [multiple concentrations], and the ToxCast chemicals [multiple concentrations]) were observed and cell morphology was assessed relative to vehicle control cultures at each harvest time point (0, 6, 24, or 48 h). […] Images were evaluated at the conclusion of the study to assess changes in cell integrity and account for the effects of chemical exposure on uncharacteristic changes in concentration-dependent gene expression profiles. The results from these determinations of apparent cytotoxicity were annotated (yes/no) alongside the corresponding qNPA data for reference.At the conclusion of each treatment period, hepatocyte cultures (96-well) were washed with 1 volume of HBSS, lysed by addition of 25 ul ArrayPlate lysis buffer (HTG, Tucson, AZ), and 70 ul/well of Denaturation Oil, denatured by incubation at 95C for 10 min, and frozen at approximately -70C until analysis by nuclease protection assay (qNPA) (Roberts et al., 2007). For qNPA analysis, cell lysates were thawed at 50C for approximately 30 min, qNPA probes were added, and samples were incubated at 95C for 10 min to begin the detection process by denaturing the target RNA, dissociating the duplexes and secondary structure hybridization. At the conclusion of the hybridization period, S1 nuclease reagent was added to each sample to digest all nonprotected nucleotides at 50C for 60-90 min. […]

Structure (SMILES)	outcome
COP(=S)(OC)SCn1nnc2ccccc2c1=O	inactive
CCOc1cc(C(C)(C)C)ccc1C1COC(c2c(F)cccc2F)=N1 (stereo not given)	inactive
O=c1n(Cl)c(=O)n(Cl)c(=O)n1Cl	inactive
CN=C=S	inactive
Nc1c(Cl)c(Cl)nc(C(=O)O)c1Cl	inactive
CCNP(=S)(OC)O/C(C)=C/C(=O)OC(C)C (stereo not given)	inactive
CS(=O)(=O)c1ccc(C(=O)C2C(=O)CCCC2=O)c([N+](=O)[O-])c1	inactive
COCc1cnc(C2=NC(C)(C(C)C)C(=O)N2)c(C(=O)O)c1 (stereo not given)	inactive
CO/N=C(/C1=NOCCO1)c1ccccc1Oc1ncnc(Oc2ccccc2Cl)c1F	inactive
CNC(=O)Oc1cccc2ccccc12	inactive
COc1ccc(-c2ccccc2)cc1NNC(=O)OC(C)C	inactive
CCOP(=S)(OCC)Oc1nc(Cl)n(C(C)C)n1	inactive
Clc1cccc(C(Cl)(Cl)Cl)n1	inactive
CS(=O)(=O)c1cc(C(F)(F)F)ccc1C(=O)c1cnoc1C1CC1	inactive
COC(=O)N(C(=O)N1CO[C@@]2(C(=O)OC)Cc3cc(Cl)ccc3C2=N1)c1ccc(OC(F)(F)F)cc1	inactive
COc1cc(Cl)c(OC)cc1Cl	inactive
Cc1nc(N(C)C)nc(OC(=O)N(C)C)c1C	inactive
COC(=O)NS(=O)(=O)c1ccc(N)cc1	inactive
COP(=O)(OC)O/C(C)=C/C(=O)N(C)C	inactive
COc1cc(OC)nc(NC(=O)NS(=O)(=O)c2ncccc2OCC(F)(F)F)n1	inactive

Structure (SMILES)	outcome
Clc1nc(Cl)nc(Nc2ccccc2Cl)n1	inactive
CC(C)(C)C(=O)C(Oc1ccc(Cl)cc1)n1cncn1 (stereo not given)	inactive
CC(C)N1C(=O)N(c2ccccc2)CSC1=NC(C)(C)C	inactive
COP(=S)(OC)Oc1ccc([N+](=O)[O-])c(C)c1	inactive
O=C1C2CC=CCC2C(=O)N1SC(Cl)(Cl)Cl (stereo not given)	inactive
O=C(Nc1ccccc1-c1ccc(Cl)cc1)c1cccnc1Cl	inactive
Nc1c(Cl)c(F)nc(OCC(=O)O)c1Cl	inactive
C=CCOC(=O)C(C)(C)OC(=O)c1cc(-n2c(=O)cc(C(F)(F)F)n(C)c2=O)ccc1Cl	inactive
CCCC(=NOCC)C1=C(O)CC(CC(C)SCC)CC1=O (stereo not given)	inactive
CC(C)N1C(=O)c2ccccc2NS1(=O)=O	inactive
N#Cc1c(Cl)cccc1Cl	inactive
CC1(C)CCC(=Cc2ccc(Cl)cc2)C1(O)Cn1cncn1 (stereo not given)	inactive
CCOP(=O)(OCC)Oc1nc(Cl)c(Cl)cc1Cl	inactive
CCOc1nc(C(Cl)(Cl)Cl)ns1	inactive
CC(C)=CC1C(C(=O)OCc2coc(Cc3ccccc3)c2)C1(C)C (stereo not given)	inactive
CSC(=O)c1c(C(F)F)nc(C(F)(F)F)c(C(=O)SC)c1CC(C)C	inactive
O=C(O)c1c(Cl)ccc2cc(Cl)cnc12	inactive
COCC(C)N(C(=O)CCl)c1c(C)csc1C (stereo not given)	inactive
OC(c1ccc(Cl)cc1)(c1ccc(Cl)cc1)C(Cl)(Cl)Cl	inactive
O=P(O)(O)CCCl	inactive
